Measurements reported in PubChem BioAssay (NCI).
Compounds without any hit were thinned out: in the full panel of roughly 83,000, 20% have a hit.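 For each line, cells grew in 96-well plates with the test compound present at a single concentration for 48 hours.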 The source made the active and inactive calls.

Tested on: OVCAR-5 ovarian
Test: NCI-60 one-dose screen, 48 h (100 = growth as untreated, 0 = no growth, -100 = all killed)
Details: 10 µM unless noted
Method: Growth inhibition of the OVCAR-5 human tumor cell line is measured as a screen for anti-cancer activity. Cells are grown in 96 well plates and exposed to the test compound for 48 hours. Compounds are tested at a single concentration, which is 10^-5 M for most compounds. The reported endpoint is percent growth (GI% or GIPRCNT), where numbers from 0 - 100% represent growth inhibition, and numbers from -100% - 0 represent cell death. For example, a value of 40 represents 60% growth inhibition. A value of 0 means no net growth occurred over the course of the experiment. A value of -40 indicates 40% of cells at the beginning of the experiment died by the end of the experiment. A value of -100 means all cells are dead at the end of the experiment.
NCI-60 Human Tumor Cell Lines Screen was performed using the standard one-dose NCI protocol, which is described in more detail at https://dtp.cancer.gov/discovery_development/nci-60/default.htm.
Compounds with GIPRCNT values below 10 were considered active. Activity score was based on GIPRCNT using the following formula: […]
Score is 0 for GIPRCNT values of 100 or above, 50 for GIPRCNT values of 0, and 100 for GIPRCNT values of -100.

| SMILES | growth |
| --- | --- |
| COc1cccc2c(=O)c3c(sc12)c(N1CCNCC1)nc1ccccc13 | 94.9% (inactive) |
| CCCCn1c(-c2ccc(-c3nc(-c4ccc(Cl)cc4)no3)cc2)nc(-c2ccccc2)c1-c1ccccc1 | 85.4% (inactive) |
| CCOC(=O)c1[nH]c(C)c(C(=O)OCc2ccccc2C#N)c1C | 105% (inactive) |
| Nc1nc(-c2cccc3ccccc23)cc2ccccc12 | 20.9% (inactive) |
| COc1cc2oc(-c3ccc(O)cc3)cc(=O)c2c(O)c1-c1c(OC)cc(O)c2c(=O)cc(-c3ccc(O)cc3)oc12 | 101% (inactive) |
| Cc1nc2ccccc2n1-c1ncnc2c1CC(C)c1ccccc1N2C (stereo not given) | 101% (inactive) |
| CC(=O)O.CN1[CH-]N(Cc2ccc(C#N)cc2)c2ccccc21.[Ag+] | 117% (inactive) |
| Cc1ccc(C(=O)NCCNc2nccc(-c3c(-c4cccc(F)c4)nc4sccn34)n2)cc1 | 69.2% (inactive) |
| CC([C@H]1CCC2C3CCC4C[C@@H](NC=O)CC[C@]4(C)C3CC[C@@]21C)N(C)C (stereo not given in full) | 67.8% (inactive) |
| CNc1nc2c(s1)C(c1cccc(F)c1)CC(=O)N2 (stereo not given) | 97.1% (inactive) |
| N#Cc1c(-c2ccc(Cl)cc2)nc(NCCO)[nH]c1=O | 91.6% (inactive) |
| O=C(Nc1nc2ccc(F)cc2s1)c1cccnc1Nc1ccc(Cl)cc1Cl | 64.3% (inactive) |
| CC([C@H]1CCC2C3CCC4C(=O)C(NC=O)=CC[C@]4(C)C3CC[C@@]21C)N(C)C (stereo not given in full) | 93.2% (inactive) |
| O=c1[nH]c2c(ccc3cnccc32)c2c1CCC2 | -2.64% (active) |
| CCC(C)(c1cc(C(C)(C)C)c(O)c(C(C)(C)C)c1)c1cc(C(C)(C)C)c(O)c(C(C)(C)C)c1 | 94.5% (inactive) |
| COc1ccc(/C=C2\Oc3cc(OCCN4CCC(Cc5ccccc5)CC4)ccc3C2=O)cc1OC | 93.4% (inactive) |
| CC(=O)OC[C@H]1OC(Sc2sc(C(=O)c3ccc(C)cc3)c(N)c2-c2nc3ccccc3s2)[C@H](OC(C)=O)[C@@H](OC(C)=O)[C@@H]1OC(C)=O (stereo not given in full) | 58.6% (inactive) |
| Cc1nc2ccccc2c(/C=C/c2ccccc2)c1C(=O)/C=C/c1ccc(C(F)(F)F)cc1 | -34.6% (active) |
| O=C(CS(=O)c1oc(-c2cccs2)nc1S(=O)(=O)c1ccc(Br)cc1)c1ccccc1 (stereo not given) | 89.2% (inactive) |
| O=c1[nH][n+](-c2ccc(Br)cc2)no1 | 74.7% (inactive) |

| SMILES | growth |
| --- | --- |
| COc1cc(C2CC(c3ccc(SC)cc3)=NN2C(C)=O)cc(OC)c1OC (stereo not given) | 100% (inactive) |
| C[C@]12CC[C@@H]3c4cc(OC(F)F)c(OS(N)(=O)=O)cc4CC[C@H]3[C@@H]1CC[C@@H]2O | 49.3% (inactive) |
| c1ccc(Nc2cc(-c3cccnc3)[nH]n2)cc1 | 93.6% (inactive) |
| COc1ccc(OC)c(/C=C/C(=O)N/N=C/c2ccccc2)c1 | 85% (inactive) |
| C=C1C(=O)O[C@H]2[C@H]1CC/C(COC(=O)CCC(=O)NCCOCCOCC(=O)Nc1ccc(OC)c(C(N)=O)c1O)=C\CC[C@@]1(C)O[C@@H]21 | 109% (inactive) |
| O=C(/C=C/c1sc(Cl)nc1Cl)c1ccc(F)cc1 | 104% (inactive) |
| COC(=O)[C@H](C)NC(=O)NC(=O)NC(=O)CI | 108% (inactive) |
| COc1ccc(-c2cc(-c3cc(OC)c(OC)c(OC)c3)nc(N3CCOCC3)c2C#N)cc1 | 78.4% (inactive) |
| COc1ccc(-c2nc3sc(-c4ccccc4)cn3n2)cc1 | 108% (inactive) |
| NC1=NC(c2cccc(Br)c2)c2sc3ccc(Cl)cc3c2N1 (stereo not given) | 103% (inactive) |
| O=c1cc(SCc2ccccc2)nc[nH]1 | 93.5% (inactive) |
| CC(=O)N1CCN(c2ccc(OCC3CO[C@](Cn4ccnc4)(c4ccc(Cl)cc4Cl)O3)cc2)CC1 (stereo not given in full) | 91.3% (inactive) |
| O=S(=O)(NCCCNc1cc(-c2c(-c3cccc(O)c3)nc3sccn23)ccn1)c1cccc2ccccc12 | 102% (inactive) |
| O=C(O)c1cn(C2CC2)c2cc(N3CCN(C(=O)Nc4nc(-c5ccccc5)cs4)CC3)c(F)cc2c1=O | 50.3% (inactive) |
| O=C(Cc1ccc(F)c(Cl)c1)Nc1cc(C2(C(F)(F)F)CC2)nn1CC1CCCCC1 | 0.818% (active) |
| CCOC(=O)c1c(C)oc2ncnc(N3CCN(C(=O)COc4ccc(C(C)(C)C)cc4)CC3)c12 | 96.8% (inactive) |
| Cc1cc(Cl)ccc1NS(=O)(=O)c1ccc(-c2cnc(C3CC3)o2)cc1 | 27.8% (inactive) |
| N/C(=N\c1nc2ccccc2s1)NC(=O)Nc1cccc2ccccc12 | 41.1% (inactive) |
| Cc1cccc2c1S/C(=C/c1ccc([N+](=O)[O-])cc1)C2=O | 41.3% (inactive) |
| Cc1c(C(=O)NCCN2CCOCC2)cn2ncnc(Oc3ccc(NC(=O)Nc4ccc(Cl)c(C(F)(F)F)c4)cc3)c12 | 53.3% (inactive) |
